Reference: PMC7862700, “An all-to-all approach to the identification of sequence-specific readers for epigenetic DNA modifications on cytosine”

What was measured:
Test in all cases: DAPPL (digital affinity profiling via proximity ligation, sequencing); 10 mM Tris-HCl pH 7.5, 50 mM NaCl, 1 mM DTT, 4% glycerol, room temperature, 30 min; GST-TFs on glutathione beads, 16-mer random dsDNA library, 0.1% formaldehyde crosslink after washing; high values mean tight binding
FEV = biological target: T1, FEV (Homo sapiens, UniProt Q99581 1-238); conditions: protein: recombinant; tags: N-terminal GST; dsDNA, one strand shown
T1 sequence: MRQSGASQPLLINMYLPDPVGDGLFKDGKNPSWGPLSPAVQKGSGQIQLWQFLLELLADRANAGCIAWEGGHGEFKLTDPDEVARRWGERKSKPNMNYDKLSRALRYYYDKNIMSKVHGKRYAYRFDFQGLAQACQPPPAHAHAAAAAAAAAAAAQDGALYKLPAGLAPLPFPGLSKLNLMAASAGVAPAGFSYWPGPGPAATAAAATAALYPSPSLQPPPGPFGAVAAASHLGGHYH
Summary of the method: (§1)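 Human transcription factors were made in yeast as GST fusions, captured on glutathione beads and barcoded with DNA. With a tag-only sample included, the pool was incubated with 200 nmole of a random double-stranded 16-mer DNA library in Tris/NaCl/DTT/glycerol buffer at room temperature for 30 min, then crosslinked with 0.1% formaldehyde after washing, ligated by proximity, amplified and sequenced. For binding signal, each hexamer's read frequency for a factor is divided by its frequency for the tag-only sample.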

ETV5 = ETV5 (Homo sapiens, UniProt P41161 1-510); conditions: protein: recombinant; tags: N-terminal GST; dsDNA, one strand shown
Summary of the method: as §1

HSF1 = HSF1 (Homo sapiens, UniProt Q00613 1-529); conditions: protein: recombinant; tags: N-terminal GST; chain copies: 3; dsDNA, one strand shown
Summary of the method: as §1

SPIC = biological target: T2, SPIC (Homo sapiens, UniProt Q8N5J4 1-248); conditions: protein: recombinant; tags: N-terminal GST; dsDNA, one strand shown
T2 sequence: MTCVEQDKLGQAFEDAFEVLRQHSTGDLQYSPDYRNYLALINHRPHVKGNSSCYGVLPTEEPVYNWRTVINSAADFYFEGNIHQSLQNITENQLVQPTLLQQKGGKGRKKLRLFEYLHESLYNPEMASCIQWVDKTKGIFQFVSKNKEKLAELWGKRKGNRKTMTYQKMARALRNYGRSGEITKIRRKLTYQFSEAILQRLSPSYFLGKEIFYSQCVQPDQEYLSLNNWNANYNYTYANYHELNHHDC
Summary of the method: as §1

ELF4 = ELF4 (Homo sapiens, UniProt Q99607 1-663); conditions: protein: recombinant; tags: N-terminal GST; dsDNA, one strand shown
Summary of the method: as §1

ELK4 = biological target: T3, ELK4 (Homo sapiens, UniProt P28324-2 1-405); conditions: protein: recombinant; tags: N-terminal GST; dsDNA, one strand shown
T3 sequence: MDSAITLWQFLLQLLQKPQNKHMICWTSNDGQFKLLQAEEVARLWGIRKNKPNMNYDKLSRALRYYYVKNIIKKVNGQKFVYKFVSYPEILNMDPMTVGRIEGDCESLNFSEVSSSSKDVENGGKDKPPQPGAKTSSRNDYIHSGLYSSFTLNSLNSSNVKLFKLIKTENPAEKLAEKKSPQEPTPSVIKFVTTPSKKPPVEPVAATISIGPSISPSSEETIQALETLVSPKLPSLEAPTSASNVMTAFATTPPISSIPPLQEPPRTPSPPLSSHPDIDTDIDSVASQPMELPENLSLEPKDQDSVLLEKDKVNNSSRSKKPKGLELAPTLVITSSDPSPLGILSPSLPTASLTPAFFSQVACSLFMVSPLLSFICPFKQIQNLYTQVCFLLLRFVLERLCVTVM
Summary of the method: as §1

ETV2 = biological target: T4, ETV2 (Homo sapiens, UniProt O00321 1-342); conditions: protein: recombinant; tags: N-terminal GST; dsDNA, one strand shown
T4 sequence: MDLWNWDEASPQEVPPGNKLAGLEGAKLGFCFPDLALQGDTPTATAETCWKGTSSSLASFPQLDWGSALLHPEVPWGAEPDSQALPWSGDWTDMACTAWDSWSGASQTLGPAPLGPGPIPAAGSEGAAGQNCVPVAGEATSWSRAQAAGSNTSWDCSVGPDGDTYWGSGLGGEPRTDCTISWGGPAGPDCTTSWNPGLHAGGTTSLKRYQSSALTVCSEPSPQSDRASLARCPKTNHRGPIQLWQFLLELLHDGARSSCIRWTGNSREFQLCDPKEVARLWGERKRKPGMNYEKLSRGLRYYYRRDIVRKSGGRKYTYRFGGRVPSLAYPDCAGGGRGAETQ
Summary of the method: as §1

ELF3 = biological target: T5, ELF3 (Homo sapiens, UniProt P78545 1-371); conditions: protein: recombinant; tags: N-terminal GST; dsDNA, one strand shown
T5 sequence: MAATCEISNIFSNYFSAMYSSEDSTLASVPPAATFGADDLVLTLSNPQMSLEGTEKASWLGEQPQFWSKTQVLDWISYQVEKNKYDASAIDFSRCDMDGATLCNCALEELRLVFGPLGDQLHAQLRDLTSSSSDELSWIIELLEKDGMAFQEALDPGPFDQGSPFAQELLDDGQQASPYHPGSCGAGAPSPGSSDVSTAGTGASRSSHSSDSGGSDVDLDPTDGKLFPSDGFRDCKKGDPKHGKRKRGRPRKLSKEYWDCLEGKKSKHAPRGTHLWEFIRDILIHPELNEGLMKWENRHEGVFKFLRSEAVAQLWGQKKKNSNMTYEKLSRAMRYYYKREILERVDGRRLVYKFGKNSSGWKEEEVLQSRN
Summary of the method: as §1

CRX = CRX (Homo sapiens, UniProt O43186 1-299); conditions: protein: recombinant; tags: N-terminal GST; dsDNA, one strand shown
Summary of the method: as §1

ETV1 = ETV1 (Homo sapiens, UniProt P50549 1-477); conditions: protein: recombinant; tags: N-terminal GST; dsDNA, one strand shown
Summary of the method: as §1

ERF = biological target: T6, ERF (Homo sapiens, UniProt P50548 1-548); conditions: protein: recombinant; tags: N-terminal GST; dsDNA, one strand shown
T6 sequence: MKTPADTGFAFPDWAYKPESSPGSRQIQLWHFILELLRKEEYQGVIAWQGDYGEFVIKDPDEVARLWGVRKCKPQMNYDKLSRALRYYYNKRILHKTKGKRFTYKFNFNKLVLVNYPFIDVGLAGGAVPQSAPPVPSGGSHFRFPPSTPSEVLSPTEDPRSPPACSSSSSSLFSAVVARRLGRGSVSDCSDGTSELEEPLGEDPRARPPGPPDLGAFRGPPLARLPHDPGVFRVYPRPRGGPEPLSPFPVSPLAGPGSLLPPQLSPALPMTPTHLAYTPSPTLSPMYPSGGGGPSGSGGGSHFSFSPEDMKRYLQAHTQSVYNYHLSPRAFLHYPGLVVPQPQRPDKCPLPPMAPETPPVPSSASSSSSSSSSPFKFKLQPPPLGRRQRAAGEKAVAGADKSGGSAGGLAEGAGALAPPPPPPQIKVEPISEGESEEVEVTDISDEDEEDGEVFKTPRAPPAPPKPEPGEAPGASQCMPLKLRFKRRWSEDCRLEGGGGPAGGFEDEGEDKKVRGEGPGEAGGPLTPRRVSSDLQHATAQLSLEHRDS
Summary of the method: as §1

ETV3L = biological target: T7, ETV3L (Homo sapiens, UniProt Q6ZN32 1-361); conditions: protein: recombinant; tags: N-terminal GST; dsDNA, one strand shown
T7 sequence: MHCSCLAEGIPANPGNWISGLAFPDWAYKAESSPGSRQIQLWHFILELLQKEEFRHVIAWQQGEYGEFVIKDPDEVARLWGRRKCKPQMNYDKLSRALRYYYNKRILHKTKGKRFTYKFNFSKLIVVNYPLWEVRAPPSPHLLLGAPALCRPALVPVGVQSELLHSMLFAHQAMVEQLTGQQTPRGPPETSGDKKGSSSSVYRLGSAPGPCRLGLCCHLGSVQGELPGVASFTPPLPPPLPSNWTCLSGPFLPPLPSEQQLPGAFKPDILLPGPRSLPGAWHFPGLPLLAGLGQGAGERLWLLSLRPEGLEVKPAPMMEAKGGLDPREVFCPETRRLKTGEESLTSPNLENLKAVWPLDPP
Summary of the method: as §1

ETS2 = biological target: T8, ETS2 (Homo sapiens, UniProt P15036 1-469); conditions: protein: recombinant; tags: N-terminal GST; dsDNA, one strand shown
T8 sequence: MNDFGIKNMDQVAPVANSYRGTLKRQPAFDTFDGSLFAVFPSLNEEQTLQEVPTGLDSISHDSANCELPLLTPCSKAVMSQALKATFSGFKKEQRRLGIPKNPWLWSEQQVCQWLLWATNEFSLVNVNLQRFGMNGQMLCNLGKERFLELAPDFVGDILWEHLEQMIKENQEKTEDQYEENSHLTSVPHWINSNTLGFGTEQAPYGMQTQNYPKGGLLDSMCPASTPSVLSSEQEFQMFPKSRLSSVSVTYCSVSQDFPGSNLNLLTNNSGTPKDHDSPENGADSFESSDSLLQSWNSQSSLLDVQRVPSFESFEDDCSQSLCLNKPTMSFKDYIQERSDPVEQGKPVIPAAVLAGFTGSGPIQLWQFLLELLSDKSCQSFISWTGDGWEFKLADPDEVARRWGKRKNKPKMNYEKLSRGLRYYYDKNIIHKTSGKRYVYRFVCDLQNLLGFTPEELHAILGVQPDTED
Summary of the method: as §1

SPDEF = biological target: T9, SPDEF (Homo sapiens, UniProt O95238 1-335); conditions: protein: recombinant; tags: N-terminal GST; dsDNA, one strand shown
T9 sequence: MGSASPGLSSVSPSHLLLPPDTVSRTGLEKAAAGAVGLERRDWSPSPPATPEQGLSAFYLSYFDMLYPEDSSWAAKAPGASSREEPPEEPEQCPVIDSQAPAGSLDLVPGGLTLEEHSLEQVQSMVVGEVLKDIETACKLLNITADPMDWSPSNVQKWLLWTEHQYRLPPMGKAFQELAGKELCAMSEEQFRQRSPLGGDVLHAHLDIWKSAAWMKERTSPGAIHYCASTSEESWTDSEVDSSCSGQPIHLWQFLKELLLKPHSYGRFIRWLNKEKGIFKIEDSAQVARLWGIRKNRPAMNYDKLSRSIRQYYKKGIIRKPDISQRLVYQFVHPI
Summary of the method: as §1

ETV7 = biological target: T10, ETV7 (Homo sapiens, UniProt Q9Y603 1-341); conditions: protein: recombinant; tags: N-terminal GST; dsDNA, one strand shown
T10 sequence: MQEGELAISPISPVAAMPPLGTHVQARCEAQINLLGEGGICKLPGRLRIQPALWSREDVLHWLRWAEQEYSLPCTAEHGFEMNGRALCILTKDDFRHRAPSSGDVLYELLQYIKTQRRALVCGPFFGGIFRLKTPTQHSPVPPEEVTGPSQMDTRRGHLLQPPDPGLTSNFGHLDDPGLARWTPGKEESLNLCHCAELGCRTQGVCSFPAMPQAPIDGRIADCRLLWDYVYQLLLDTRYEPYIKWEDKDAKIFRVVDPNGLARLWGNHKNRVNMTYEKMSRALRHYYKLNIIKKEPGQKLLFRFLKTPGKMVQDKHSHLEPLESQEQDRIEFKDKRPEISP
Summary of the method: as §1

ELF5 = biological target: T11, ELF5 (Homo sapiens, UniProt Q9UKW6-2 1-255); conditions: protein: recombinant; tags: N-terminal GST; dsDNA, one strand shown
T11 sequence: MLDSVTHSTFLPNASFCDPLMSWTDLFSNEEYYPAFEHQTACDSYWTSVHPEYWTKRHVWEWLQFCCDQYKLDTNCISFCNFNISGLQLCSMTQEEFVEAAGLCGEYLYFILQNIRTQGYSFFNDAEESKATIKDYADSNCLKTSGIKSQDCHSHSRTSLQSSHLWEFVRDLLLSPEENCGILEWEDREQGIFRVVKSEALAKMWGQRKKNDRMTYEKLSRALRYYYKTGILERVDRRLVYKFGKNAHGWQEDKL
Summary of the method: as §1

ETV3 = biological target: T12, ETV3 (Homo sapiens, UniProt P41162-2 1-143); conditions: protein: recombinant; tags: N-terminal GST; dsDNA, one strand shown
T12 sequence: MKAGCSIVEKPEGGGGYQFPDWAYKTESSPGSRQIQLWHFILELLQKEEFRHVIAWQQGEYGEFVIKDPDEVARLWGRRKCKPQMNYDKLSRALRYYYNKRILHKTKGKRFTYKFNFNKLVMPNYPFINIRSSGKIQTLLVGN
Summary of the method: as §1

ETV6 = ETV6 (Homo sapiens, UniProt P41212 1-452); conditions: protein: recombinant; tags: N-terminal GST; dsDNA, one strand shown
Summary of the method: as §1

Chain of CRX (O43186 whole entry): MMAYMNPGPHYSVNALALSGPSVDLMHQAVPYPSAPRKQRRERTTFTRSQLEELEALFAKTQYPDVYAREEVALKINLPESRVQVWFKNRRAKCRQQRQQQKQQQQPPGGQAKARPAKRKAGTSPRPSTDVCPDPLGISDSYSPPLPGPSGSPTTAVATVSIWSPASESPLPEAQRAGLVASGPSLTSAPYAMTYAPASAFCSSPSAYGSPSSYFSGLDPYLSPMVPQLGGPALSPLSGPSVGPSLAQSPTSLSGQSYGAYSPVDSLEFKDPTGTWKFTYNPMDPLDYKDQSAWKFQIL
Chain of ELF4 (Q99607 whole entry): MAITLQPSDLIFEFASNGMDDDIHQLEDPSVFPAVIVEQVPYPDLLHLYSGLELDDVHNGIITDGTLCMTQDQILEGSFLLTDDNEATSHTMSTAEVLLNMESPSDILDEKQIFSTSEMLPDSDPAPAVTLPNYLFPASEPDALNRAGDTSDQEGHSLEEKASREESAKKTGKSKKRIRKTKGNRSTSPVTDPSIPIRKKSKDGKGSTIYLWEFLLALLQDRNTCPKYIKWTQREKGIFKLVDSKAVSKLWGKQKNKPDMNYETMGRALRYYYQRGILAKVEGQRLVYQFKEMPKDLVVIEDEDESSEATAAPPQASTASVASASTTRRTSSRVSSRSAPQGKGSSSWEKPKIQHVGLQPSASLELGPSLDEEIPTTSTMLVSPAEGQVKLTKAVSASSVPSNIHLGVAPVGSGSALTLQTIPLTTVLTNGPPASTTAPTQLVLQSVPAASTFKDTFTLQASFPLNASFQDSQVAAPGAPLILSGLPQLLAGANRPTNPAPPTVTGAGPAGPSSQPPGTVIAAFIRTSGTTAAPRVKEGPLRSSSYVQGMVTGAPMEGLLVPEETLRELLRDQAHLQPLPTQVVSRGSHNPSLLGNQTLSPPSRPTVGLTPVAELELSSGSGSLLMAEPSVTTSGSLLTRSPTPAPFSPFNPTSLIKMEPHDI
Chain of ETV6 (P41212 whole entry): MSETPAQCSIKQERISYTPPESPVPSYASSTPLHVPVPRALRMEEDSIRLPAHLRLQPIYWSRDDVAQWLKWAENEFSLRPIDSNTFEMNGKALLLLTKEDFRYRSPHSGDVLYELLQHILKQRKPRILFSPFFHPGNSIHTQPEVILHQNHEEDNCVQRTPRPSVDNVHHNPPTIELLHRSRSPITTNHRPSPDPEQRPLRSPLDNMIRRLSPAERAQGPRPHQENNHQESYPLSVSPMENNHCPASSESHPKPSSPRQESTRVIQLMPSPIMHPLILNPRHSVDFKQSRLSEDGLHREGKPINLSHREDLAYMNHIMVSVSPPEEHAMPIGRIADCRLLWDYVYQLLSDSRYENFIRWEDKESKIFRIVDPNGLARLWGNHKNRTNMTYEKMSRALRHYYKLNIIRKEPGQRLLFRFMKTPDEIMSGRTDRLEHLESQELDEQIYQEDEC
Chain of ETV5 (P41161 whole entry): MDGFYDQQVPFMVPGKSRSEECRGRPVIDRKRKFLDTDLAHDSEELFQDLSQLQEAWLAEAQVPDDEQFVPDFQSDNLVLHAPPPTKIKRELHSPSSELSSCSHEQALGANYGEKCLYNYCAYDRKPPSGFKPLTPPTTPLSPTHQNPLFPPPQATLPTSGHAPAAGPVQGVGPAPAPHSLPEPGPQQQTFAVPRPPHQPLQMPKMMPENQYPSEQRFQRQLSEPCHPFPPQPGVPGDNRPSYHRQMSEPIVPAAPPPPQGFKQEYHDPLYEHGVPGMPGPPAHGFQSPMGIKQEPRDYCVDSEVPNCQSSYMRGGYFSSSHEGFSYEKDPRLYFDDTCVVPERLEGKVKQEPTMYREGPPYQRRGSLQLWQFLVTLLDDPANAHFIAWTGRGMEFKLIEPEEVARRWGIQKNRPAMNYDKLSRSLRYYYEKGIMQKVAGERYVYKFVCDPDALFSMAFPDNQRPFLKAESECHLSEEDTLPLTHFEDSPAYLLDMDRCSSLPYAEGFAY
Chain of HSF1 (Q00613 whole entry): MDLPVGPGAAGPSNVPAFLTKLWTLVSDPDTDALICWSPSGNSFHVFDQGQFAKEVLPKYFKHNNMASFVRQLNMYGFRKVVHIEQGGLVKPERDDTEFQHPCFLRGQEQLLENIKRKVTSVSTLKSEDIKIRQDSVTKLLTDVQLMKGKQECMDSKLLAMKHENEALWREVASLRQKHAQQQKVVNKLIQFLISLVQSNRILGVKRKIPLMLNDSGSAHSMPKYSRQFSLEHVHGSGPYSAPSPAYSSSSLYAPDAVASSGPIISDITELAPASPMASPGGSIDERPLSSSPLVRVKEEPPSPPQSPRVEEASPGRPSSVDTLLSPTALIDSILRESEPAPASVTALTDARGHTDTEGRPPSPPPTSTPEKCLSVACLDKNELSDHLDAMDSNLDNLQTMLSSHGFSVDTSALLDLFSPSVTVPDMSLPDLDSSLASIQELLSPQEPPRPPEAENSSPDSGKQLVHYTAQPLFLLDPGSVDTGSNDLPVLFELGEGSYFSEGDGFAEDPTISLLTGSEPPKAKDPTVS
Chain of ETV1 (P50549 whole entry): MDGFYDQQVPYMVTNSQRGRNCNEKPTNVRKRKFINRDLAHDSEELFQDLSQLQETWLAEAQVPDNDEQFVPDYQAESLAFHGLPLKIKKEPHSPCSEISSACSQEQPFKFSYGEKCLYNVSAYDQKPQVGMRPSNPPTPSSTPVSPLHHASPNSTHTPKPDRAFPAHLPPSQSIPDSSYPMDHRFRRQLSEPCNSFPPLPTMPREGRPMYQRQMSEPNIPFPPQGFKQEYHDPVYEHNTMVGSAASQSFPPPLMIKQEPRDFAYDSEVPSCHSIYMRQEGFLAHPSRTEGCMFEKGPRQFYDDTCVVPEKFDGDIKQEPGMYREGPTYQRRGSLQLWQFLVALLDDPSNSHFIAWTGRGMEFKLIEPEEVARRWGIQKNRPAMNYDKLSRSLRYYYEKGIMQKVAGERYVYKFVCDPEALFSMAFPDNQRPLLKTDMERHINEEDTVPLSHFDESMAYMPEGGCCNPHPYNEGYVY

AATAAT
binding signal (FEV): 1.28 fold enrichment (6-mer frequency, TF over GST control) | binding signal (ETV5): 1.35 fold enrichment (6-mer frequency, TF over GST control) | binding signal (HSF1): 1.93 fold enrichment (6-mer frequency, TF over GST control) | binding signal (SPIC): 1.31 fold enrichment (6-mer frequency, TF over GST control) | binding signal (ELF4): 1.24 fold enrichment (6-mer frequency, TF over GST control) | binding signal (ELK4): 1.22 fold enrichment (6-mer frequency, TF over GST control) | binding signal (ETV2): 1.34 fold enrichment (6-mer frequency, TF over GST control) | binding signal (ELF3): 1.42 fold enrichment (6-mer frequency, TF over GST control) | binding signal (CRX): 2.41 fold enrichment (6-mer frequency, TF over GST control) | binding signal (ETV1): 1.24 fold enrichment (6-mer frequency, TF over GST control) | binding signal (ERF): 1.52 fold enrichment (6-mer frequency, TF over GST control) | binding signal (ETV3L): 1.35 fold enrichment (6-mer frequency, TF over GST control) | binding signal (ETS2): 1.42 fold enrichment (6-mer frequency, TF over GST control) | binding signal (SPDEF): 1.21 fold enrichment (6-mer frequency, TF over GST control) | binding signal (ETV7): 1.23 fold enrichment (6-mer frequency, TF over GST control) | binding signal (ELF5): 1.29 fold enrichment (6-mer frequency, TF over GST control) | binding signal (ETV3): 1.27 fold enrichment (6-mer frequency, TF over GST control) | binding signal (ETV6): 1.34 fold enrichment (6-mer frequency, TF over GST control)
